Screen size: about 310,000 compounds; about 1,200 (0.39%) were called active. No rule for the calls is given here. A selection follows. Entries with a potency or affinity are not part of this list.

Sequence of Large T antigen (Simian virus 40) (P03070 whole entry, looked up): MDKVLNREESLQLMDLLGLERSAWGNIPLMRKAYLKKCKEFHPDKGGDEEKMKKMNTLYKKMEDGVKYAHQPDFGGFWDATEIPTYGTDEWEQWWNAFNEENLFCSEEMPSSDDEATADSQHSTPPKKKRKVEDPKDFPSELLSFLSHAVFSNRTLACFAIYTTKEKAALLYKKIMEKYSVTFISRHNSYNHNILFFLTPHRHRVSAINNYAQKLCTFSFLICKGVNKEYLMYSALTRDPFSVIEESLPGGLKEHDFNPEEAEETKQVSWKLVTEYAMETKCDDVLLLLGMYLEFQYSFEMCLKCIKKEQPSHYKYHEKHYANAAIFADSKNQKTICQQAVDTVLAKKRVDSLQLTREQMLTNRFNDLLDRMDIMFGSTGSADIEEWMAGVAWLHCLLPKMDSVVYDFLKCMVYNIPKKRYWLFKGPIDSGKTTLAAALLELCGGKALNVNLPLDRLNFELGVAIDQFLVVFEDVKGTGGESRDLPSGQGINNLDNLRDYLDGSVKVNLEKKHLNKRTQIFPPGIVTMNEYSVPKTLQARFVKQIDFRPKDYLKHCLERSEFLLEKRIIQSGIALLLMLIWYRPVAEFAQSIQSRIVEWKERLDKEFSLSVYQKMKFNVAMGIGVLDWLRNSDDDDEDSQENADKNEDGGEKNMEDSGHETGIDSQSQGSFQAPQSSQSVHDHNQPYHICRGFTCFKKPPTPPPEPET

This assay has as its target Large T antigen (Simian virus 40) (UniProt P03070). Description: SV40 large T antigen inhibitors, biochemical (AID 1903). As to conditions: SV40 large T antigen ATPase/helicase inhibition assay; at 20 µM; active compounds read high.
Consider `CCOC(=O)c1cc(-c2ccc(OC)cc2)n(CCC(=O)NCCN2CCC(C)CC2)c1C`, for which the inhibition is 5.63% (inactive). With `CCN(CC)C(=O)Cn1cnc2ccccc2c1=O` the figure was 5.63% (inactive); with `O=C1/C(=C\c2ccco2)NC(=S)N1c1ccccc1`, 35.2% (inactive); with `COc1ccc(N2C(=O)/C(=C/c3cccs3)NC2=S)cc1`, 14.1% (inactive).

Regarding `Cc1ccc(/C=C2\C(=O)Nc3ccccc32)o1`, the inhibition was 11.2% (inactive). With `Cc1ccc(/C=C2/NC(=O)N(c3ccccc3)C2=O)o1` the figure was 22.8% (inactive); with `Cc1ccc(/C=C2/C(=O)N(c3ccccc3)C(=S)N2C)o1`, 6.66% (inactive); with `COc1ccc(N2C(=O)C3CC(C)=C(C)CC3C2=O)c(OC)c1` (stereo not given), 11.1% (inactive). With `CCOc1ccc(N2C(=O)/C(=C/c3ccc(C)o3)N(C)C2=S)cc1` the figure was 15.8% (inactive); with `CCCN1C(=O)/C(=C/c2ccc(C)o2)NC1=S`, 33.1% (inactive); with `COc1cc(O)c(C(CC(=O)N2CCCC(C)C2)c2ccc3c(c2)OCO3)c(OC)c1` (stereo not given), 6.43% (inactive). With `Cn1cccc1C(=O)NNC(=O)c1ccccc1Br` the figure was 8.13% (inactive); with `CC1(C)CC(=O)/C(=C(\O)Cc2ccccc2)C(=NCCCCCC(=O)O)C1`, 4.38% (inactive).

In the case of `CCCCNCc1cccn1-c1ccccc1`, the inhibition is 24.7% (inactive).

For `COc1c(C)cccc1C(=O)Nc1ccc(OCC(=O)N2CCOCC2)cc1C`, the inhibition is 14.7% (inactive). Under `COCC(=O)N/N=C\c1ccccc1OC/C=C/c1ccccc1` stands 4.69% (inactive). With `C=CCOc1ccc(C=Nc2ccc(OC)cc2)c(O)c1` the figure was 28.3% (inactive). Under `COc1ccc(N=Cc2[nH]c3ccccc3c2O)cc1` stands 13.7% (inactive). With `Cc1csc(NC(=O)CSc2nnc(-c3ccccc3)o2)n1`, the inhibition is -6.99% (inactive). `Cc1cc(SCC(=O)N/N=C/c2ccc(O)cc2O)nc2ccccc12`: the inhibition was 7.95% (inactive). Under `COc1cc(/C=N/NC(=O)c2cc(-c3ccccc3)nc3ccccc23)ccc1O` stands 25.1% (inactive); under `CCn1c(SCC(=O)N/N=C/c2cc(OC)c(O)c(OC)c2)nc2ccccc21`, -7.37% (inactive). Under `Cn1c(SCC(=O)N/N=C/c2ccncc2)nc2ccccc21` stands 2.44% (inactive); under `O=C(N/N=C/c1ccc(O)cc1)c1cc(-c2ccccc2)nc2ccccc12`, 14.6% (inactive); under `Cc1cc(SCC(=O)N/N=C/c2ccc(C(=O)O)cc2)nc2ccccc12`, 6.65% (inactive). Under `CCn1c(SCC(=O)N/N=C/c2ccc(OC)c(OC)c2)nc2ccccc21` stands 6.02% (inactive). On to `COc1cc(/C=N/NC(=O)CSc2nc3ccccc3n2C)cc(OC)c1OC`, for which the inhibition is -1.56% (inactive). Under `C#CCOCCOCCOCCNc1nc(N2CCN(C(=O)CCCCCCCCCCNC(=O)[C@@H](CCC(=O)O)n3cc(CCCCCN)nn3)CC2)nc(N2CCN(C(=O)CCCCCCCCCCNC(=O)[C@H](CO)n3cc(CCCCCN)nn3)CC2)n1` stands 31.5% (inactive).

For the molecule `CCOC(=O)C1=C(C)N(C)C(=S)N(C)C1c1ccc(OC)cc1` (stereo not given), the inhibition is -2.82% (inactive). Under `CCOc1cc2sc(N3CCC(C(=O)NCCCN4CCCC4=O)CC3)nc2cc1Br` stands 12.1% (inactive). Take `Cc1ccc(C(=O)NCCc2n[nH]c(=S)n2C)cc1`: the inhibition was 10.6% (inactive). With `CCC(=O)N1c2ccccc2[C@@H](N(C(C)=O)c2ccccc2)C[C@H]1C` the figure was 4.31% (inactive); with `O=C(c1ccccc1)N1CCN(C2CC3CCC2C3)CC1` (stereo not given), 6.45% (inactive). With `O=C1/C(=C/c2ccc(F)cc2)SC(=S)N1CC(=O)N1CCCCC1c1cccnc1` (stereo not given) the figure was 18.2% (inactive).

In the case of `CCOC(=O)c1c(C)n(C)c2c(C)cc(O)c(OC(C)=O)c12`, the inhibition is 1.3% (inactive). With `COC(=O)c1ccc(N)c(CS(=O)(=O)c2ccc(Cl)cc2)c1` the figure was -0.68% (inactive); with `OCC1(Cc2ccccc2)CCCN(Cc2ccc3c(c2)OCCO3)C1` (stereo not given), 10.8% (inactive).

In the case of `CC(C)n1cnc2cc(NCc3nc4ccccc4n3C)ccc21`, the inhibition is 20.2% (inactive). Under `Cc1ccc(C(=O)Nc2nnc(CC(=O)N/N=C/c3ccc(O)c(O)c3)s2)cc1` stands 19.4% (inactive). With `O=C(CSc1nc2ccccc2o1)N/N=C/c1ccccc1` the figure was 12.4% (inactive); with `O=C(Cc1nnc(NC(=O)c2ccccc2)s1)N/N=C/c1ccc(O)cc1`, 17.1% (inactive); with `O=C(CSc1nc2ccccc2o1)N/N=C/c1ccc(C(=O)O)cc1`, 16.5% (inactive).

As to `CCN(CC(=O)Nc1c(F)cccc1F)C(=O)/C=C/c1ccc(Br)s1`, the inhibition was 18.8% (inactive). With `Cc1ccc(-c2cn3c(n2)SCC3)cc1` the figure was 23.1% (inactive); with `Oc1ccc(-c2cn3c(n2)SCC3)cc1`, 28.9% (inactive). With `Cc1ccc(C)c(S(=O)(=O)N2CCCCC2CCNC(=O)C(=O)NCc2cccnc2)c1` (stereo not given) the figure was 11.7% (inactive). With `CN(C)CCn1c(COc2ccccc2)nc2ccccc21` the figure was 27.6% (inactive); with `COc1ccc(N2CCN(C(=S)NCc3ccc(C)cc3)CC2)cc1`, 5.85% (inactive); with `CCCCCC(=O)NC(NC(=S)Nc1ccc(S(N)(=O)=O)cc1)C(Cl)(Cl)Cl` (stereo not given), 7.24% (inactive). On to `O=C(Nc1cccc(-n2cnnn2)c1)c1cccs1`, for which the inhibition was 6.94% (inactive). With `O=C(Nc1cccc(N2CCCC2)c1)c1cccs1` the figure was 7.12% (inactive). Under `CN1CCCN(C(=O)CSc2ccccc2)CC1` stands 27.3% (inactive); under `Cc1ccc(/C=C/C(=O)NCc2ccco2)o1`, 16.3% (inactive); under `O=C1C(=Cc2cccn2-c2ccc(O)cc2)C(=O)c2ccccc21`, 3.5% (inactive). Under `O=C1NC(=S)N/C1=C/c1cccn1-c1ccc([N+](=O)[O-])cc1` stands 5.15% (inactive). On to `COc1ccc(N(CC(=O)Nc2ccc(C)cc2C)S(=O)(=O)c2c(C)n[nH]c2C)cc1`, for which the inhibition was 17.7% (inactive). Under `O=C(COC(=O)c1n[nH]c2ccccc12)Nc1cccc(S(=O)(=O)N2CCOCC2)c1` stands 7.02% (inactive); under `CCOc1ccc(S(=O)(=O)Nc2ccc(O)c(Sc3ncn[nH]3)c2)cc1`, 6.38% (inactive). Under `CCOc1ccc(NS(=O)(=O)c2ccc3[nH]c(=O)oc3c2)cc1` stands 1.63% (inactive); under `O=C(c1ccc(S(=O)(=O)Nc2ccc(F)cc2)cc1)N1CCN(c2ccccn2)CC1`, 10.4% (inactive); under `COc1cc(/C=C2/SC(=O)NC2=O)ccc1OC(=O)c1ccco1`, 15.8% (inactive). With `COc1cc(/C=C2\C(=O)N(c3ccc(S(N)(=O)=O)cc3)N=C2C)ccc1OC(=O)c1ccco1` the figure was 32.1% (inactive); with `COC(=O)c1ccc(N2NC(=O)/C(=C/c3ccc(OC)c(OC)c3)C2=O)cc1`, 23.8% (inactive). In the case of `COc1cc(/C=C2/C(=O)NN(c3cccc(C)c3)C2=O)cc([N+](=O)[O-])c1O`, the inhibition is 12.9% (inactive). Take `COc1cc(/C=C2/C(=O)NN(c3ccc(Cl)cc3)C2=O)cc(Br)c1O`: the inhibition is 32.1% (inactive). Under `COc1cc(/C=C2\C(=O)NN(c3ccc(C)cc3)C2=O)cc([N+](=O)[O-])c1O` stands 36.6% (inactive); under `O=C(c1cccc2nc3ccccc3nc12)N1CCOCC1`, 13.7% (inactive); under `Cc1ccccc1N1C(=O)c2cccc([N+](=O)[O-])c2C1=O`, 18.8% (inactive). With `Cc1cccn2c(CNCCSc3nccn3C)c(C(=O)N3CCCCC3)nc12` the figure was 14.5% (inactive). `O=C(Nc1nncs1)Oc1ccccc1`: the inhibition is 14.9% (inactive).

As for `CCCCc1nc(SCC(=O)N2CCCC2)c2c(=O)n(C)c(=O)n(C)c2n1`, the inhibition was 8.36% (inactive).

With `O=C(Nc1ccc(Oc2ccc(NC(=O)C3CCCO3)cc2)cc1)C1CCCO1` (stereo not given), the inhibition is 5.21% (inactive). With `O=C(Nc1nccs1)C1CC=CCC1` (stereo not given) the figure was 2.9% (inactive); with `O=C(NNC(=O)C1CC=CCC1)c1ccccc1O` (stereo not given), -2.59% (inactive); with `O=C(Nc1ccc(F)cc1)c1ccc(NC(=O)C2CCCO2)cc1` (stereo not given), 1.01% (inactive). Under `O=C(Nc1cccc(O)c1)c1ccc(NC(=O)C2CCCO2)cc1` (stereo not given) stands 12.5% (inactive). With `O=C(Nc1ccc(F)cc1)C1CCCO1` (stereo not given) the figure was 22.1% (inactive). In the case of `COc1ccc(OC)c(CC(=O)NC(c2ccccc2)c2ccccc2)c1`, the inhibition was 5.47% (inactive). Under `O=C(N=Nc1c(O)[nH]c2ccccc12)c1cc(-c2ccc(F)cc2)n[nH]1` stands 7.92% (inactive); under `O=C(c1ccncc1)N1CCN(C(=O)c2ccco2)CC1`, 6.56% (inactive); under `O=S(Cc1cc(Oc2ccccc2)nc(-c2ccccc2)n1)c1ccccc1` (stereo not given), 16.4% (inactive).

For the molecule `CN1CCN(c2ccc(CNC(=O)c3ccco3)cc2)CC1`, the inhibition was 9.25% (inactive). With `O=C(CCCN1C(=O)CSc2ncccc21)N1CCN(Cc2ccccc2)CC1` the figure was -0.33% (inactive); with `COc1cccc(N/C(SCc2ccccc2F)=C(/C#N)C(=O)NCc2cccs2)c1`, 2.65% (inactive).

Turning to `Cc1ccc2[nH]c(=O)c(CN(Cc3ccccc3)C(=S)NCCCN(C)C)cc2c1`, the inhibition was 2.51% (inactive). With `NC(=O)c1cc(N)ccc1N1CCCC1`, the inhibition was 18.4% (inactive).

For `NC(=O)c1cc(N)ccc1N1CCCCC1`, the inhibition was 36% (inactive).

In the case of `COc1ccc(N(CC(=O)N2CCCC2)S(=O)(=O)c2ccc(NC(C)=O)cc2)cc1`, the inhibition was -2.23% (inactive). Under `O=C(CCc1ccccc1)Nc1nc2nc(-c3ccccc3)cc(=O)n2[nH]1` stands -26.7% (inactive); under `C/C(O)=C(/C#N)c1nc2ccccc2[nH]1`, 7.8% (inactive); under `C/C(O)=C(\C#N)c1nc2ccccc2[nH]1`, 1.46% (inactive). Under `O=S(=O)(c1cc(-c2nnc(-c3ccc(Br)cc3)o2)ccc1Br)N1CCCCCC1` stands 4.66% (inactive).

Regarding `O=C(Nc1ccc(Cl)cc1Cl)c1ccc(-c2ccccc2)cc1`, the inhibition is 3.2% (inactive). Under `CN(C)c1nn(C(=O)Nc2cccc(C(F)(F)F)c2)cc1-c1ccccc1` stands 23.9% (inactive). For the molecule `CN1CCN(S(=O)(=O)c2cnccc2N2CCN(c3cccc(Cl)c3)CC2)CC1`, the inhibition was 25% (inactive).

The values above are taken from PubChem BioAssay AID1903 (Southern Research Specialized Biocontainment Screening …, 2009).
